Compounds with a hit are over-represented: about 5.9% of the library has one in this group of screens.
GALK inh: galactokinase (human) inhibition; 270,000 tested, 0.007% active; Purified GALK, Kinase-Glo residual ATP luminescence; Potency, µM (series often up to 57.5 µM), usual class: inhibitors; P51570; AID 1868
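Kinase-Glo Plus luminescence measured ATP left after a 1 h room-temperature reaction. The reaction used 5 nM GALK, 100 uM galactose and 35 uM ATP at pH 8.0 (20 mM HEPES, 5 mM MgCl2, 60 mM NaCl, 1 mM DTT, 0.01% BSA).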
RORg inh: ROR gamma (mouse) transcription inhibition; AID 2551; Potency, µM (top dose mostly 53.6 µM), usual class: inhibitors; Drosophila S2 Gal4-RORgamma UAS-luciferase reporter, 20 h; 310,000 tested, 5.4% active; further: nearly all actives have a fitted effect of over 60% in size
Target sequence (P51450 whole entry, looked up, the tested form may be a part): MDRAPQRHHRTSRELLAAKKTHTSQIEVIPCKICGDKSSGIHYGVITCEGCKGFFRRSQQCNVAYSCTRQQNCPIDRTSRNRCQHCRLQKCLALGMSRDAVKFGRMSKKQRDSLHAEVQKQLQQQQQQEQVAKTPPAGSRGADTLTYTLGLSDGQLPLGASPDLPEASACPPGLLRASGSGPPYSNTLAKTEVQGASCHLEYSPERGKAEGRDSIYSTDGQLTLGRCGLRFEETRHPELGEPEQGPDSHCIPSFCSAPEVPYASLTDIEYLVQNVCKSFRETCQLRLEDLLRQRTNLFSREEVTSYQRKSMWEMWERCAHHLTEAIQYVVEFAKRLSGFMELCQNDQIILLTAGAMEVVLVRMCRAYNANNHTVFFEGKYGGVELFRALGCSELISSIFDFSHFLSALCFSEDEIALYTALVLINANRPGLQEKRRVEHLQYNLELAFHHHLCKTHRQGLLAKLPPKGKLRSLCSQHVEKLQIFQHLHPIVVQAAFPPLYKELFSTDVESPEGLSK
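Luminescence from a UAS-regulated Photinus luciferase reporter in stably transfected Drosophila Schneider cells is measured; decreased signal marks ROR gamma inhibition. Fusion expression is induced by 700 uM copper sulfate for 20 hr.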
Coupling enz: inhibits coupling enzyme system, counter-screen for aldolase hits | coupling enzyme system counterscreen, AmpLite Red fluorescence | activity change, negative = inhibition, % at 58.2 µM, hits read low | 290,000 tested, 0.67% active | AID 2472; in the data active means activity change below about -30%
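Counterscreen lacking aldolase: glyceraldehyde-3-phosphate coupling-enzyme reagent preincubated 10 min at RT with compound (at 57.5 uM final), then substrate/coupling system with AmpLite Red added; fluorescence read at 525/598 nm after 20 min RT.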
TrxR1 inh: blocks rat thioredoxin reductase 1 | O89049 | recombinant rTrxR1, NADPH fluorescence consumption, selenite substrate | Potency, µM (series often up to 114 µM), actives largely listed as inhibitors | 390,000 tested, 1% active | AID 588453; further: nearly all actives have a fitted effect of over 65% in size
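Rat TrxR1 (90 nM in the dispensed reagent) was pre-reduced with 400 uM NADPH for 5 min at room temperature, then incubated with compound for 15 min. After 400 uM selenite was added, NADPH fluorescence (Ex 340/Em 450 nm) was followed for 8 min.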
VP16 counter: Gal4-VP16 reporter inhibition counter-screen; Drosophila S2 Gal4-VP16 UAS-luciferase, luminescence, 20 h; Potency, µM (highest dose often 53.6 µM), most hits filed as inhibitors; 310,000 tested, 3.5% active; AID 2546;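 further: Gal4-VP16 expression switched on by copper sulfate through the metallothionein promoter; nearly all actives have a fitted effect of over 50% in size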
TrxR1 substrate: rat thioredoxin reductase 1 substrate activity. purified TrxR1 substrate turnover, NADPH consumption readout. 390,000 tested, 0.01% active. Potency, µM (series often up to 114 µM); further: nearly all actives have a fitted effect of over 50% in size
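Rat TrxR1, dispensed at 90 nM, was prereduced with 400 uM NADPH (final) for 5 min at ~22 deg C, then incubated with compound 15 min before 400 uM selenite. A first-read NADPH fluorescence drop versus no-compound background flagged substrates.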
Hits are given with their value; . = inactive; ? = inconclusive; / = no result given; [ ] = another dose, or the depositor's remark. Unless noted, the call rests on the fitted dose curve; in most records, active means well fitted curve in the direction sought with a large enough effect; inconclusive means small, poorly fitted or top-dose-only effect, or another doubt; inactive means no such curve, though single readings can be large; an effect the other way counts as inactive or inconclusive.

SMILES	GALK inh	RORg inh	Coupling enz	TrxR1 inh	VP16 counter	TrxR1 substrate
Cc1oc2cc3oc(=O)c(CCC(=O)NCCC(=O)O)c(C)c3cc2c1C	.	.	.	.	.	.
CC(=O)n1cc(N(C(=O)CCl)c2ccc([N+](=O)[O-])cc2)c2ccccc21	.	?	.	1.1µM	?	.
Cc1nc(S(=O)(=O)c2ccc(Cl)cc2)c(NCc2ccccc2)o1	.	.	.	45µM	.	.
Cc1cccc(NC(=S)NCc2cccn2C)c1	.	?	.	.	.	.
Cc1ccc(NC(=S)N2CCCCCC2)c(C)c1	.	?	.	.	17.8µM	.
CCN(C(=S)Nc1cccc(C)c1)c1ccccc1	.	16µM	.	.	?	.
CCCc1[nH]nc2c1C(CCc1ccccc1)C(C#N)=C(N)O2 (stereo not given)	.	.	.	?	.	.
Cc1cc(C(=O)Nc2ccc(Br)cc2F)n(-c2ccccc2)n1	.	.	.	.	.	.
CCCOc1ccc(C(CC(=O)O)NC(=O)CC(c2ccccc2)c2ccccc2)cc1 (stereo not given)	.	.	.	.	.	.
COc1ccc(CNC(=O)CN2C(=O)C(C)N(c3ccc(C)cc3)C2=O)cc1 (stereo not given)	.	.	.	.	.	.
Cc1noc(C)c1S(=O)(=O)N(CC(=O)NCc1ccccc1Cl)c1ccc(C(C)C)cc1	/	/	/	.	/	.
COc1ccc(CCNC(=O)/C=C/c2ccco2)cc1OC	/	.	.	7.9µM	.	.
COc1ccc(N2CCC(CNC(=S)Nc3c(C)cc(C)cc3C)C2)cc1 (stereo not given)	.	1.4µM	.	.	7.1µM	.
COc1cccc(NC(=O)C2CCC(CNS(=O)(=O)c3cccc4cccnc34)CC2)c1 (stereo not given)	.	.	.	.	.	.
CC1=NNC(=O)/C1=C\c1cn(-c2ccccc2)nc1-c1ccccc1	.	1.1µM	.	?	.[10 µM]	.
Cc1c(CCC(=O)N[C@@H](CC(C)C)C(=O)O)c(=O)oc2cc3oc4c(c3cc12)CCCC4	/	0.63µM	.	.	?	.
CCC(=NCc1ccccc1)c1c(C(F)(F)F)[nH]n(-c2nc3ccccc3s2)c1=O	.	8.9µM	.	.	.	.
Cc1ccc(S(=O)(=O)Nc2ccc3nc(C)sc3c2)cc1	.	?	.	.	?	.
C[C@@H](NC(=O)c1nc[nH]c1C(=O)N[C@H](C)c1ccccc1)c1ccccc1	/	/	/	.	/	.
Cc1cc(C2(c3ccc(O)c(C)c3)C(=O)Nc3ccccc32)ccc1O	.	.	.	.	15.8µM	.
CCCC(=O)Nc1ccc(S(=O)(=O)N2CCCC2)cc1	.	.	.	.	.	.
Clc1cccc(Cl)c1Cn1cnc(=NCc2ccco2)c2[nH]cnc21	.	18µM	.	.	?	.
Cc1cc(C)c2c(=O)n(CC(=O)Nc3ccc(Br)c(C)c3)sc2n1	.	13µM	.	.	?	.
N/C(=N\OC(=O)COc1ccc(Br)cc1Cl)c1ccccn1	.	?	.	.	?	.
O=C(/C=C/c1ccco1)NC(=S)Nc1cccc(-c2nc3ccccc3o2)c1	.	2.2µM	.	?	13µM	.
SMILES	GALK inh	RORg inh	Coupling enz	TrxR1 inh	VP16 counter	TrxR1 substrate
Cc1cc2nc(CCN(Cc3cccnc3)C(=S)Nc3ccccc3)[nH]c2cc1C	.	14.1µM	.	.	.	.
Cc1ccc(C(=O)Cn2c3c(sc2=N)CCCC3)cc1	/	0.79µM	.	/	?	/
CCN(Cc1ccc2c(c1)OCO2)C(=O)/C=C/c1cccc(Br)c1	.	.	.	.	.	.
COc1ccc(/C=C2/SC(=S)N(c3ccc(S(=O)(=O)Nc4nccs4)cc3)C2=O)cc1	.	?	.	.	?	.
CCC(NC(=O)OCc1ccccc1)C(=O)Oc1ccc2ccc(=O)oc2c1 (stereo not given)	.	.	.	50µM	.	.
COc1ccc(-n2nc3c(N4CCC(C(=O)NCC(C)c5ccccc5)CC4)nnc(C)c3c2C)cc1 (stereo not given)	.	.	.	.	20µM	.
O=C(Nc1ccc(OC(F)F)cc1)Nc1cccc(C(F)(F)F)c1	.	?	.	.	25µM	.
CC(C)OCCCn1c(SCC(=O)N2CCCC2=O)nc2ccccc2c1=O	/	/	/	.	/	.
Cc1ccc(NS(=O)(=O)c2cnc(N)nc2)c(C)c1	/	/	/	.	/	.
O=C(O)c1cccc(NC(=S)NC(NC(=O)c2cccc([N+](=O)[O-])c2)C(Cl)(Cl)Cl)c1 (stereo not given)	.	.	.	.	.	.
CCS(=O)(=O)N1Cc2ccccc2CC1C(=O)Nc1nnc(SCc2c(Cl)cccc2Cl)s1 (stereo not given)	.	5.01µM	.	.	6.31µM	.
CC(Sc1nc2sccc2c(=O)n1-c1ccccc1)C(N)=O (stereo not given)	.	.	.	.	.	.
O=C1c2ccc([N+](=O)[O-])cc2C(=O)N1Cc1cccnc1	.	1.3µM	.	.	.	.
CCOC(=O)c1cc(S(=O)(=O)N2CCN(c3cccc(C)c3C)CC2)[nH]n1	/	/	/	.	/	.
CCC(=O)NC(=S)Nc1ccccc1OC	.	?	.	.	?	.
CCCn1c(NC(=O)c2cccc(C)c2C)nc2ccccc21	.	2µM	.	.	2.2µM	.
Cc1oc(-c2ccc(Cl)cc2)cc1C(=O)O	.	14µM	.	.	?	.
Cc1nc(S(=O)(=O)c2ccc(Cl)cc2)c(N(C)C)o1	.	.	.	4µM	.	.
COC(=O)N/N=C/c1ccc(-c2cccc(Cl)c2)o1	.	.	.	.	.	.
O=C(/C=C/c1ccccc1)N1CCOCC1	.	.	.	.	.	.
CC1CCN(c2cc(N(C)CCO)c([N+](=O)[O-])c3nonc23)CC1	.	.	.	45µM	.	.
O=C1/C(=C\c2ccco2)SC(=S)N1C1CCCCC1	.	.	.	/	.	/
COc1ccc(CNc2nc(C)cc(C)c2C#N)cc1	.	.[1.91 µM]	.	.	.	.
Cc1ccc(/C=C2/SC(=S)N(c3ccc(S(=O)(=O)Nc4nccs4)cc3)C2=O)cc1	.	5.62µM	.	.	0.794µM	.
Cc1ccc(CSc2sc(C(=O)c3ccccc3)c(N)c2C#N)cc1	.	.	.	.	.	.
SMILES	GALK inh	RORg inh	Coupling enz	TrxR1 inh	VP16 counter	TrxR1 substrate
Cc1cc(C)n(-c2ccc(C(=O)Nc3ccc(C)c(S(=O)(=O)N(C)C)c3)cc2)n1	.	.	.	.	17.8µM	.
COc1ccc(C=NNc2nc3ccccc3s2)cc1	/	/	/	.	/	.
CC1CCCC(C(=O)O)N1C(=O)CCSSCCC(=O)N1C(C)CCCC1C(=O)O (stereo not given)	.	.	.	.	.	.
CC(C)c1c(O)ccc2c1CCC1C(C)(C)CCC[C@@]21C (stereo not given in full)	/	?	.	/	10µM	/
COC(=O)[C@]1(CC(C)C)N[C@H](c2ccc(-c3ccc(C(C)=O)cc3)cc2)[C@@H]2C(=O)N(C)C(=O)[C@@H]21	/	/	/	.	/	.
CCOC(=O)c1[nH]cnc1C(=O)Nc1ccncc1	.	.	.	.	.	.
